In assay [1] the test system is Human papillomavirus type 1a protein E7 (residues 44-93). The assay is described as follows: small molecules binding HPV E7 44-93 – biochemical, small-molecule microarray, residues 44-93, 635 nm fluorescence, primary screen (AID 1108).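 Note: E7 fragment applied at 1 µg/mL in TBST for 1 h at 4 C; score combines spot fluorescence with its signal to noise ratio.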 As to conditions: fluorescence 635 nm, higher = more signal.
Assay [2] is described as follows: hepatitis C replication reporter changes, two-sided – Huh7 cells, luciferase reporter, HCV replication inhibitor project, primary screen (AID 1109).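 Note: huh7 hepatoma cells harbouring a luciferase neomycin HCV replicon reporter; luciferase luminescence as measure of HCV replicon replication; test concentration not given here.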 Particulars: Huh7 HCV replicon luciferase reporter, 48 h; higher = more signal.
The target in assay [3] is Left-right determination factor 2 (Homo sapiens) (UniProt O00292). Nature of the assay: small molecules binding LEFTY2 protein – biochemical, small-molecule microarray, 635 nm fluorescence scan, primary screen (AID 1110). As to conditions: higher = more signal.
Assay [4] deals with Calmodulin-1 (Homo sapiens) (UniProt P0DP23). The assay is described as follows: small molecules binding calmodulin-1 with EGTA – biochemical, small-molecule microarray, Cy5-labelled CALM1, profiling panel (AID 1111).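 Note: labelled calmodulin applied in Tris saline Tween buffer holding calcium plus EGTA and DTT.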 Particulars: Cy5-CALM1 binding fluorescence, higher = more signal.
For assay [5] the target is unchanged. The assay is described as follows: small molecules binding Ca-loaded calmodulin-1 – biochemical, small-molecule microarray, Cy5-labelled CALM1, plus calcium, artefact control for SMM control-protein annotation, profiling panel (AID 1112).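 Note: score merges spot fluorescence with signal to noise from triplicate slides.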 Particulars: Cy5-CALM1 binding fluorescence, higher = more signal.
The nature of assay [6]: probe aWnt5a binding to arrayed compounds – biochemical, biotinylated probe, 635/667 nm fluorescence, primary screen (AID 1113).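 Note: score merges 667 nm fluorescence intensity with signal-to-noise per printed feature.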 As to conditions: small-molecule microarray, higher = more signal.
The nature of assay [7]: probe aShh binding to arrayed compounds – biochemical, biotinylated probe, 635/667 nm fluorescence, primary screen (AID 1114).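 Note: probe is biotin-labelled aShh protein from a stem cell growth factor screen; measures binding of labelled protein to compounds printed on the slide; score merges feature fluorescence at 667 nm with signal-to-noise.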 Particulars: small-molecule microarray, higher = more signal.
A short description of assay [8]: probe aNog binding to arrayed compounds – biochemical, biotinylated probe, 635/667 nm fluorescence, primary screen (AID 1115).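 Note: probe is biotinylated aNog protein used at 0.15 µg/mL for 1 h at 4 C; z-score combines 667 nm fluorescence of each spot with its signal to noise.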 As to conditions: small-molecule microarray, higher = more signal.
Assay [9] concerns the target Torsin-1A-interacting protein 1 (Homo sapiens) (UniProt Q5JTV8). The assay is described as follows: compound microarray binding of lysate hLAP1 – cell lysate, small-molecule microarray, COS7 lysate, 635/667 nm fluorescence, primary screen (AID 1116). Particulars: 635 nm fluorescence, higher = more signal.
For assay [10], the target named is Alpha-bungarotoxin (Bungarus multicinctus) (UniProt P60615). The assay is described as follows: compounds binding labelled alpha-BTX control protein – biochemical, small-molecule microarray, Alexa647 label, 635/667 nm fluorescence, artefact control for SMM control protein annotation, profiling panel (AID 1117). As to conditions: alpha-BTX-A647 binding fluorescence, higher = more signal.
Alpha-bungarotoxin (Bungarus multicinctus), sequence (P60615 whole entry, looked up): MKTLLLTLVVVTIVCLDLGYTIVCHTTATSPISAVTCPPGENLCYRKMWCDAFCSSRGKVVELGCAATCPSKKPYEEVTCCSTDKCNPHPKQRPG

Torsin-1A-interacting protein 1 (Homo sapiens), sequence (Q5JTV8 whole entry, looked up): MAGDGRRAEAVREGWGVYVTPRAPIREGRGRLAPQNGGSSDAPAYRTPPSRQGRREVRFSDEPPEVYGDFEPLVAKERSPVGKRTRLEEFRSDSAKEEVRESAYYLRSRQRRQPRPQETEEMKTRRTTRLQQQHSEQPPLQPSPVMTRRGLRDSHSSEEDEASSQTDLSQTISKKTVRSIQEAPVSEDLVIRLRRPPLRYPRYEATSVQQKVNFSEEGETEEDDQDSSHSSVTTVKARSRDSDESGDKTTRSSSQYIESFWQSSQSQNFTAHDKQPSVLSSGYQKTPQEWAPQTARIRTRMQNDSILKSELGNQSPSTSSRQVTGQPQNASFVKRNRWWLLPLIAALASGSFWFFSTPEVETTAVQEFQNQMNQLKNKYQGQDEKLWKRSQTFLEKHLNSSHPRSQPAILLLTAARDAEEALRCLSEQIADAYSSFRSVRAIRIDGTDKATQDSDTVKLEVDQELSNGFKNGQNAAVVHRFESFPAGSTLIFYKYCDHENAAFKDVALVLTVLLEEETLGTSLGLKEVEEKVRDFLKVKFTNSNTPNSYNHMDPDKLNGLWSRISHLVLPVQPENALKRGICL
Left-right determination factor 2 (Homo sapiens), sequence (O00292 whole entry, looked up): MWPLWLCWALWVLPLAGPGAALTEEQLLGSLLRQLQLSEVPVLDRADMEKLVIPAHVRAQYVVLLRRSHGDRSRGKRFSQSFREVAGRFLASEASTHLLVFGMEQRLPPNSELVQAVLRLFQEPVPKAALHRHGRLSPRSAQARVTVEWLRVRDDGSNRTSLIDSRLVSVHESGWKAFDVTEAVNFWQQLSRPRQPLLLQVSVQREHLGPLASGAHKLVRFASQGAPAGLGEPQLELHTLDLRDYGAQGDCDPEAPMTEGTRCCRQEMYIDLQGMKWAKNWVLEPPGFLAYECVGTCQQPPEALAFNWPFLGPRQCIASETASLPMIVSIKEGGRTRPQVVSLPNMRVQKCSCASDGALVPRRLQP

As to `COCCOC(=O)N1C(=O)[C@@]2(c3cc(C#CC4(O)CCCCCC4)ccc31)[C@H](c1ccc(OCCO)cc1)N1[C@H](c3ccccc3)[C@H](c3ccccc3)OC(=O)[C@H]1[C@@H]2C(=O)N1CCCCCCC1`, the composite z-score in [1] came to 1.41; in assay [3], 0.725; in [4], 2.18; in assay [5], 1.45; in [6], 0.716; in assay [7], 1.01. The composite z-score amounted to 2.62 in [8], 2.51 in assay [9] and 1.89 in assay [10]. Further, the z-score in assay [2] was -1.94.
Turning to `CC(c1ccccc1)C(O)C1C=CC2C(=O)N(c3ccccc3)C(=O)C2N1Nc1ccc(C#N)cc1` (stereo not given), the composite z-score in assay [1] is 1.41; in assay [3], 0.8; in assay [4], 1.52; in [5] it was 0.253; in [6] it was 0.216; in assay [7], 0.156. Besides, the composite z-score came to 1.45 in assay [8], 1.8 in [9] and 1.39 in assay [10]. In assay [2], this compound registered a z-score of -0.354.
In the case of `C[C@H]1NC(=O)C([C@@H](C)OCc2ccccc2)NC(=O)[C@@]23C(=O)N[C@@H](Cc4ccccc4)C2[C@H](C)[C@@]2(C)O[C@H]2C3/C=C/C/C=C\CNC1=O` (stereo not given in full), the composite z-score in assay [1] was -0.037; in [3], 0.39; in assay [4], -0.553; in assay [5] it was -0.854; in [6], -0.213; in assay [7], -0.0553. For the same compound, the composite z-score was -0.0602 in [8], -0.0194 in assay [9] and 0.21 in assay [10]. The z-score in [2] is -1.52.
As to `COC(=O)c1c(CC[C@@H](CO)NC(=O)N[C@@H](Cc2ccccc2)Cn2cc(-c3cncn3C)nn2)oc(C(C)=O)c1C(=O)OC`, the composite z-score in assay [1] is 1.47; in [3] it was -0.338; in assay [4] it was 0.162; in assay [5] it was -0.329; in [6], -0.124; in assay [7] it was -0.0866. The composite z-score in assay [8] was -0.394; in assay [9] it was 1.62; in assay [10], 0.581. In addition, the z-score in assay [2] was -0.594.
In the case of `COC(=O)Cn1c(C(=O)N(C)C)cc2c1C[C@H]1CN(C(=O)c3ccccc3)[C@@](Cc3ccc(OC)cc3)(C(=O)OC)[C@@H]21`, the composite z-score in assay [1] is 1.3; in assay [3], -0.212; in assay [4], 0.966; in [5], -0.39; in assay [6], 0.409; in [7] it was 0.297. Further, the figures for the composite z-score in assay [8], in assay [9] and in assay [10] were 2.26, 1.8 and 0.299, respectively. Moreover, the z-score in assay [2] is -1.69.
Regarding `C=CCOC(=O)[C@H]1[C@@H]2C(=O)O[C@@H](c3ccccc3)[C@@H](c3ccccc3)N2[C@@H](c2ccc(OCCOC(=O)[C@@H]3C[C@@H]4C(=O)N[C@@H](Cc5ccccc5)C(=O)N4[C@@H]3c3ccc(O)cc3)cc2)[C@]12C(=O)Nc1ccccc12`, the composite z-score in [1] was 1.35; in assay [3], 0.747; in assay [4] it was 1.48; in [5] it was 0.0137; in assay [6], -0.124; in assay [7], -0.232. Also, the figures for the composite z-score in [8], in assay [9] and in [10] were 0.281, 0.409 and 0.948, respectively. The compound further had a z-score in assay [2] of -1.85.
As for `COCCOC(=O)N1C(=O)[C@@]2(c3cc(C#CCC(C(=O)OC)C(=O)OC)ccc31)[C@H](C(=O)N1CCCCCCC1)[C@H]1C(=O)O[C@H](c3ccccc3)[C@H](c3ccccc3)N1[C@@H]2c1ccccc1OCCO`, the composite z-score in assay [1] amounted to 1.32; in assay [3], 1.09; in assay [4], 2.56; in assay [5] it was 1.63; in assay [6], 0.931; in assay [7], 2.96. Also, the results for the composite z-score in [8], in assay [9] and in [10] were 3.14, 3.82 and 2.51, respectively. This compound returned a z-score in assay [2] of -2.25.
For `CCCCCCCCCCC(O)C1C=CC2C(=O)N(C)C(=O)C2N1N1CCCCC1` (stereo not given), the composite z-score in [1] is -0.469; in [3], -2.49; in assay [4] it was -0.311; in assay [5], 1.4; in assay [6], -0.196; in assay [7], 0.0278. For the same compound, the composite z-score in [8] was 0.715; in [9], -0.428; in assay [10], -1.09. This compound also returned a z-score in [2] of -0.941.
Turning to `COCCOC(=O)N1C(=O)[C@@]2(c3ccccc31)[C@H](C(=O)N1CCCCCCC1)[C@H]1C(=O)O[C@H](c3ccccc3)[C@H](c3ccccc3)N1[C@@H]2c1ccc(O)cc1`, the composite z-score turned out to be 1.4 in assay [1]; 1.17 in assay [3]; 2.73 in [4]; 1.56 in assay [5]; 1.39 in [6]; 1.04 in [7]. Also, the composite z-score in [8] is 2.12; in [9], 5.09; in assay [10], 3.37. Also, the z-score in assay [2] was -1.06.
Consider `C=CCC(OC(C)=O)[C@@H]1[C@@H](N(Cc2cccc3ccccc23)C(=O)c2ccc(-c3ccccc3)cc2)c2cc(OCCCO)ccc2N1C(=O)c1ccc2ccccc2n1` (stereo not given in full), for which the composite z-score was 0.237 in assay [1]; 0.258 in assay [3]; 0.249 in assay [4]; 0.979 in assay [5]; -0.0685 in assay [6]; 0.158 in assay [7]. In addition, the results for the composite z-score in [8], in assay [9] and in [10] were -0.278, 0.529 and -0.0098, respectively. Moreover, the z-score in assay [2] came to 0.15.
For the compound `COc1ccccc1CN1C(=O)c2ccccc2[C@@H](C(=O)NCCCN(C)C)[C@@H]1c1ccc(CO)cc1`, the composite z-score is -1.09 in assay [1]; 0.155 in assay [3]; -0.388 in assay [4]; -0.298 in assay [5]; -0.0529 in assay [6]; -0.0263 in [7]. The composite z-score in [8] was -0.337; in [9], 0.55; in assay [10], 0.256. Also, the z-score in assay [2] was -1.98.
With `CC#CCO[Si](C#CCCCCCC)(C(C)C)C(C)C`, the composite z-score in assay [1] is -0.321; in [3] it was -3.37; in assay [4] it was -0.626; in assay [5] it was 1.01; in [6], -0.275; in [7] it was -0.304. The composite z-score in [8] is -0.417; in assay [9] it was -0.438; in assay [10], 0.0016. This compound showed a z-score in [2] of 0.158.
For `COCCOC(=O)N1C(=O)[C@@]2(c3ccccc31)[C@H](c1ccc(OCCO)cc1)N1[C@H](c3ccccc3)[C@H](c3ccccc3)OC(=O)[C@H]1[C@@H]2C(=O)N1CCN(c2ncccn2)CC1`, the composite z-score was 1.41 in assay [1]; 1.06 in [3]; 1.51 in [4]; 0.039 in assay [5]; -0.001 in [6]; -0.043 in assay [7]. In addition, the composite z-score came to 0.998 in assay [8], 1.5 in assay [9] and 1.26 in assay [10]. In [2], this compound had a z-score of -1.47.
Consider `CCCCN1CC=CC23O[C@@H]4/C=C\CCC(C)OC(=O)C4[C@H]2C(=O)N(C(C)CO)[C@@H]3C1=O` (stereo not given in full), for which the composite z-score in assay [1] is -1.13; in assay [3], -0.0716; in [4], -0.325; in assay [5], -1.04; in assay [6] it was -0.178; in [7], -0.2. In addition, the composite z-score in [8] is -0.188; in assay [9], 0.201; in [10], -0.606. This compound gave a z-score in assay [2] of 0.263.
In the case of `COC(=O)[C@@]1(CCC(=O)OC(C)(C)C)N=C(c2ccc(OCCCO)cc2)O[C@H]1c1ccccc1CN=[N+]=[N-]`, the composite z-score in assay [1] was 0.263; in assay [3], -0.471; in assay [4] it was 0.183; in [5], -0.222; in assay [6], 0.0079; in [7], -0.0035. The composite z-score in [8] is -0.0655; in assay [9], 0.868; in assay [10], 0.592. Besides, the z-score in [2] was -2.6.
Regarding `COc1ccc([Si](C)(C)[C@@H]2[C@@H](CC(=O)N(CCO)Cc3ccccc3)O[C@]3(C(=O)N(Cc4ccc(N5CCC5=O)cc4)c4ccccc43)[C@H]2C)cc1`, the composite z-score in assay [1] was -0.382; in assay [3] it was 1.14; in assay [4], 0.086; in [5] it was 0.734; in assay [6], -0.176; in [7], 0.0898. Further, the composite z-score in assay [8] is -0.194; in assay [9], 0.357; in assay [10], 0.295. The z-score in [2] is -4.13.
In the case of `COc1cc2c(cc1O)C(c1ccc(CN3CCCC3)cc1)N(Cc1ccc([N+](=O)[O-])o1)CC2` (stereo not given), the composite z-score is -1.17 in assay [1]; 0.313 in assay [3]; 0.383 in assay [4]; 0.958 in assay [5]; -0.167 in [6]; -0.193 in assay [7]. For the same compound, the composite z-score was determined as 0.0692 in [8], 1.12 in assay [9] and 0.951 in assay [10]. This compound came in with a z-score in assay [2] of -1.05.

These data come from PubChem BioAssay.
